In paper PMC5540273 (PLoS ONE, 2017):
Values joined by “and” are separate entries in the source; they are usually repeats but may differ in a detail not shown here. Identical values can stand only once. Like-named read-outs stand apart in the source and are kept apart here.

Assays:
MEK2 = tested on: T1, MEK2; conditions: concentration: 1 μM, replicates: in singlicate; n = 1
T1 construct: gene MAP2K2

MEK3 = tested on: T2, MEK3; conditions: concentration: 1 μM, replicates: in singlicate; n = 1
T2 construct: gene MAP2K3

MEK4 = tested on: T3, MEK4; conditions: n = 1
T3 construct: gene MAP2K4

MEK5 = tested on: T4, MEK5; conditions: n = 1
T4 construct: gene MAP2K5

MEK6 = tested on: T5, MEK6; conditions: concentration: 1 μM, replicates: in singlicate; n = 1
T5 construct: gene MAP2K6

MELK = conditions: n = 1
MERTK = conditions: n = 1
MET = conditions: concentration: 1 μM, replicates: in singlicate; n = 1
MINK = tested on: T6, MINK; conditions: concentration: 1 μM, replicates: in singlicate; n = 1
T6 construct: gene MINK1

MKK7 = conditions: concentration: 1 μM, replicates: in singlicate; n = 1
[1] = concentration: 1 μM, replicates: in singlicate
[2] = concentration: 1 μM,replicates: in singlicate, 1 µM
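Note: KINOMEscan kinase panel screen.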

SMILES | %Inh (MEK2) | %Inh (MEK3) | %Inh (MEK4; [1]) | %Inh (MEK5; [1]) | %Inh (MEK6) | %Inh (MELK; [1]) | %Inh (MERTK; [1]) | %Inh (MET) | %Inh (MINK) | %Inh (MKK7) | %Inh (MEK4; [2]) | %Inh (MEK5; [2]) | %Inh (MELK; [2]) | %Inh (MERTK; [2])
Cc1c(Cn2ccn3c(=O)cc(N4CCOCC4)nc23)cccc1C(F)(F)F [GSK2289044] | 0% | 17% | 9% | 0% | 0% | 21% | 15% | 0% | 1% | 16% | – | – | – | –
Nc1nc(-c2nccs2)c(-c2ccnc3ccccc23)s1 [GW693542] | 0% | 0% | 36% | 45% | 0% | 56% | 22% | 2% | 51% | 0% | – | – | – | –
O=C(Nc1ccccc1)Nc1cccc(Oc2ccc3nccn3n2)c1 | 0% | 0% | 0% | 37% | 0% | 0% | 4% | 0% | 13% | 0% | – | – | – | –
Cc1csc(-c2nc(Nc3ccncc3)c3ccccc3n2)n1 [GW869640] | 17% | 38% | 29% | 47% | 0% | 24% | 0% | 30% | 55% | 10% | – | – | – | –
O=S(=O)(c1ccc(-c2ccnc3[nH]ccc23)cc1)N1CCCC1 [GSK846226] | 22% | 0% | 18% | 14% | 21% | 7% | 16% | 0% | 0% | 0% | – | – | – | –
COc1ccccc1CNC(=O)c1cc(C(=O)c2ccccc2C)c[nH]1 [GSK364507] | 0% | 0% | 41% | 36% | 0% | 0% | 0% | 0% | 0% | 0% | – | – | – | –
Cl.NC(=O)c1cccc(Nc2nccc(Nc3ccc(Oc4cccc(Cl)c4)c(Cl)c3)n2)c1 [GW659008] | 14% | 0% | 22% | 99.7% | 0% | 0% | 33% | 37% | 0% | 0% | – | – | – | –
O=C(Nc1n[nH]c2nc(-c3nccs3)c(Br)cc12)C1CC1 [SB-742251] | 0% | 0% | 13% | 74% | 0% | 0% | 12% | 0% | 20% | 0% | – | – | – | –
O=c1cc(N2CCOCC2)nc2n(Cc3cccc(Cl)c3Cl)ccn12 [GSK2286295] | 0% | 0% | 6% | 13% | 0% | 0% | 29% | 0% | 6% | 0% | – | – | – | –
Cc1cc(-c2ccc3c(c2)CC[C@@H](N[C@@H](C)c2ccccc2)C3)cnc1N.Cl [GW412617] | 12% | 0% | 34% | 55% | 0% | 36% | 26% | 0% | 40% | 1% | – | – | – | –
CN1C(=O)C(Nc2ccc(Cl)c(C(=O)O)c2)=C(c2ccc(Cl)cc2)C1=O [SB-404290] | 21% | 3% | 26% | 0% | 0% | 4% | 11% | 0% | 10% | 0% | – | – | – | –
COc1ccc2nc(-c3cccc(C)n3)nc(Nc3ccncc3)c2c1 [GSK204919] | 0% | 0% | 17% | 1% | 0% | 0% | 15% | 15% | 30% | 0% | – | – | – | –
CCn1c(-c2cccnc2O)nc2cnccc21 [SB-736715] | 0% | 14% | 0% | 11% | 0% | 1% | 26% | 0% | 0% | 0% | – | – | – | –
COc1ccc(Nc2nccc(NCCNC(=O)Nc3ccccc3F)n2)cc1 [GSK1379901] | 8% | 0% | 11% | 56% | 0% | 0% | 24% | 0% | 11% | 55% | – | – | – | –
CC1=C(C(=O)Nc2cc3cn[nH]c3cc2F)C(c2ccc(C(F)(F)F)cc2)CC(=O)N1 (stereo not drawn) [GSK429286] | 0% | 23% | 15% | 8% | 0% | 0% | 13% | 0% | 0% | 48% | – | – | – | –
Fc1cc(Cl)ccc1Nc1ccnc2cc(-c3ccc(CN4CCCCC4)o3)ccc12 [GW560116] | 100% | 0% | 32% | 83% | 2% | 9% | 0% | 0% | 19% | 0% | – | – | – | –
CCCc1ccc(S(=O)(=O)NC2CCN(c3ccnc(Nc4ccc(F)cc4)n3)C2)cc1 (stereo not drawn) [GSK1379715] | 0% | 0% | 28% | 0% | 100% | 0% | 0% | 0% | 0% | 0% | – | – | – | –
Cc1cccc(-c2cc(Nc3ccncc3)c3ccccc3n2)n1 [GSK223675] | 0% | 0% | 0% | 0% | 0% | 0% | 4% | 0% | 10% | 5% | – | – | – | –

SMILES | %Inh (MEK2) | %Inh (MEK3) | %Inh (MEK4; [1]) | %Inh (MEK5; [1]) | %Inh (MEK6) | %Inh (MELK; [1]) | %Inh (MERTK; [1]) | %Inh (MET) | %Inh (MINK) | %Inh (MKK7) | %Inh (MEK4; [2]) | %Inh (MEK5; [2]) | %Inh (MELK; [2]) | %Inh (MERTK; [2])
Cc1cccc(-c2nc(Nc3cccc(C(N)=O)c3)c3ccccc3n2)n1 [GW876019] | 27% | 14% | 0% | 20% | 0% | 24% | 11% | 19% | 5% | 0% | – | – | – | –
NC(=O)c1nnc2ccccc2c1N | 47% | 46% | 17% | 34% | 0% | 9% | 0% | 16% | 38% | 0% | – | – | – | –
Cc1ccc(-c2cc(-c3c[nH]nc3-c3ccccn3)ccn2)cc1 [GW684088] | 0% | 0% | 9% | 17% | 19% | 25% | 13% | 0% | 87% | 14% | – | – | – | –
CS(=O)(=O)c1ccc(-c2c(-c3ncn[nH]3)sc(N3CCOCC3)c2C#N)cc1 | 0% | 0% | 0% | 16% | 0% | 5% | 0% | 0% | 21% | 10% | – | – | – | –
Cl.Oc1ccc(-c2nc(-c3ccccc3)[nH]c2-c2ccncc2)cc1 [SB-428218] | 0% | 0% | 0% | 17% | 1% | 2% | 0% | 0% | 11% | 0% | – | – | – | –
COc1cc2ncn(-c3cc(OCC4CCCO4)c(C(N)=O)s3)c2cc1OC (stereo not drawn) [GSK204607] | 9% | 0% | 5% | 99.3% | 0% | 0% | 10% | 0% | 27% | 0% | – | – | – | –
Cl.c1ccc(-c2n[nH]cc2-c2ccnc(-c3ccc(CN4CCOCC4)cc3)c2)nc1 [GW776245] | 49% | 0% | 27% | 5% | 0% | 5% | 8% | 16% | 8% | 0% | – | – | – | –
CN(C)CCN(C)C(=O)c1cc(-c2ccncc2)c(-c2ccc(Cl)c(O)c2)o1.Cl.Cl [SB-710397] | 0% | 0% | 0% | 48% | 0% | 9% | 24% | 0% | 46% | 14% | – | – | – | –
COc1ccc(CNC(=O)NC2CCN(c3ccnc(Nc4cc(OC)c(OC)c(OC)c4)n3)C2)cc1 (stereo not drawn) [GSK1379748] | 0% | 0% | 6% | 98.4% | 0% | 0% | 36% | 9% | 0% | 0% | – | – | – | –
Cc1ccc(NC(=O)Nc2cccc(Cl)c2)cc1-c1ccc(C(=O)Nc2ccncc2)cc1 [GSK1398468] | 0% | 0% | 38% | 11% | 0% | 0% | 0% | 0% | 14% | 30% | – | – | – | –
COC(=O)c1c(-c2ccccc2)c2cc(C(=O)O)ccc2c(=O)n1Cc1ccccc1 | 10% | 7% | 0% | 4% | 0% | 0% | 0% | 0% | 0% | 0% | – | – | – | –
COc1ccccc1-c1ccc2c(NC(=O)C3CC3)n[nH]c2n1 [SB-711239] | 0% | 16% | 21% | 0% | 0% | 15% | 2% | 0% | 6% | 7% | – | – | – | –
Fc1cccc(COc2nnc(-c3ccc4c(c3)CCO4)o2)c1 | 4% | 0% | 0% | 9% | 0% | 19% | 0% | 0% | 1% | 13% | – | – | – | –
COc1cc(Nc2nccc(N3CCC(NC(=O)Nc4cc(C)ccc4C)C3)n2)cc(OC)c1OC (stereo not drawn) [GSK1379762] | 0% | 0% | 7% | 99.8% | 0% | 5% | 51% | 42% | 0% | 0% | – | – | – | –
CCn1c(-c2ccccn2)nc2cnccc21 [SB-736398] | 0% | 0% | 19% | 12% | 100% | 22% | 0% | 15% | 0% | 0% | – | – | – | –
CSc1nn2c(=O)cc(N3CCOCC3)nc2n1Cc1cccc(C(F)(F)F)c1C [GSK2363608] | 0% | 0% | – | – | 0% | – | – | 0% | 0% | 0% | 17% and 30% | 12% and 0% | 6% and 0% | 0% and 18%
COc1ccc(C2=C(Nc3cccc(C(=O)O)c3)C(=O)NC2=O)cc1 [SB-390765] | 15% | 15% | 7% | 40% | 0% | 11% | 11% | 0% | 8% | 8% | – | – | – | –
COC(=O)c1c(-c2ccccc2)c2cc(OC)ccc2c(=O)n1Cc1ccccc1 | 0% | 0% | 18% | 10% | 21% | 0% | 3% | 0% | 0% | 7% | – | – | – | –
